Experimental data reported in PubChem BioAssay (EPA / NIEHS).
“And” between values parts separate entries of the source, which are not always exact repeats. Equal values may be shown once. The source made the active and inactive calls. The calls were made as follows: active = hit-call score of the fitted dose curve at least 0.9, where 1 is the maximum; inactive = score below 0.9.

The compounds below were run on Urokinase-type plasminogen activator receptor (uPAR), PLAUR (gene 5329) (assay: BSK_BE3C_uPAR: BioMAP Diversity Plus: BE3C Assay for Urokinase-type plasminogen activator receptor (uPAR) Biomarker Activity (AID 2283039;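 as to outcome: cells exposed to compound for one day before measurement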)). Conditions: primary human bronchial epithelial cells; actives raise or lower the signal.
Method: BSK_BE3C is a cell-based, multiplexed-readout assay that uses bronchial epithelial cell, a human lung primary cell, with measurements taken at 24 hours after chemical dosing in a 96-well plate.BSK_BE3CAR is an assay component measured in the BSK_BE3C assay. It measures uPAR antibody related to regulation of gene expression using ELISA technology.Data from the assay component BSK_BE3CAR was analyzed into 1 assay endpoint. This assay endpoint, BSK_BE3CAR, was analyzed with bidirectional fitting relative to DMSO as the negative control and baseline of activity. Using a type of binding reporter, gain or loss-of-signal activity can be used to understand changes in the signaling as they relate to the gene PLAUR. Furthermore, this assay endpoint can be referred to as a primary readout, because this assay has produced multiple assay endpoints where this one serves a signaling function. To generalize the intended target to other relatable targets, this assay endpoint is annotated to the cytokine intended target family, where the subfamily is plasmogen activator.
The levels of cell surface (or secreted, indicated by the prefix "s") biomarker endpoints were measured by ELISA. Overt cytotoxicity to cells in confluent adherent cultures (all systems other than the BT system) was assessed by measuring total protein levels using sulforhodamine B (SRB) staining in parallel cultures at the time of biomarker measurements, indicated as SRB endpoints. For proliferation assays for adherent cell types, individual cell types are cultured at sub-confluence and relative cell numbers quantified by SRB staining at time points optimized for each system (48 h: 3C and CASM3C systems; 72 h: BT and HDF3CGF systems; 96 h: SAg system). SRB was performed by staining cells with 0.1% SRB after fixation with 10% TCA and reading wells at 560 nm.Viability and proliferation of PBMC (T cells) was quantified by Alamar Blue reduction for the SAg and BT systems. For PBMC viability (referred to as PBMC Cytotoxicity within the assay endpoint names), cells were plated (75,000/well in a 96-well plate) and then chemical samples added for 1 h before addition of activators, SEB and TSST-1 (20 ng/mL final concentration each). Cells were incubated for 90 h. Then, Alamar Blue (20 uL/well) (Invitrogen, Cat DAL1100) was added for 6 h, and the plates were read with a fluorescence microplate reader at 546/580 nm (excitation/emission). For PBMC proliferation, cells were plated and activated as above but incubated for only 16 h prior to addition of Alamar Blue. Plates were read after 6 h.

SMILES	outcome	AC50
C1CN(CCOCCN2CCOCC2)CCO1	inactive	
CCC[Si](OC(C)=O)(OC(C)=O)OC(C)=O	inactive	
CCCCCCCCCCCCCCCCCC[N+](C)(C)C	inactive	
COc1cc(CNC(=O)CCCC/C=C/C(C)C)ccc1O	inactive	
CCC(C)=NO	inactive	
O=[N+]([O-])c1cc(S(=O)(=O)Nc2ccccc2)ccc1Nc1ccccc1		32.4 µM (active) and 31.6 µM (active)
Cc1cc(-n2nc3ccc(Cl)cc3n2)c(O)c(C(C)(C)C)c1	inactive	
Sc1nc2ccccc2s1	inactive	
Cc1cccnc1	inactive	
COC(=O)/C=C\C(=O)OC	inactive	
Cc1c(C(N)=O)cc([N+](=O)[O-])cc1[N+](=O)[O-]	inactive	
CN(C)Cc1cc(C(C)(C)C)c(O)c(C(C)(C)C)c1	inactive	
CCCCCCCCCC/C=C/C1CC(=O)OC1=O (configuration not stated)	inactive	
CCCCC(CC)COC(=O)C=Cc1ccc(OC)cc1 (configuration not stated)	inactive	
CC[N+](CC)(CC(=O)Nc1c(C)cccc1C)Cc1ccccc1	inactive	
CCCCCCCCCCC1CO1 (configuration not stated)	inactive	
O=C(C(=O)c1ccccc1)c1ccccc1	inactive	
CC[N+](CC)(CC(=O)Nc1c(C)cccc1C)Cc1ccccc1 (tested in a mixture with another compound)	inactive	
CN(C)CCC(c1ccc(Cl)cc1)c1ccccn1 (configuration not stated)	inactive	
CC(C)CC(=O)CC(C)CC(C)C (configuration not stated)		34.9 µM (active)
CCCCCCC(O)CCCCCCCCCCC(=O)OC (configuration not stated)	inactive	
CN(C)c1ccc(C(c2ccccc2)c2ccc(N(C)C)cc2)cc1	inactive	
COc1ccccc1Oc1c(NS(=O)(=O)c2ccc(C(C)(C)C)cc2)nc(-c2ncccn2)nc1OCCO	inactive	
CC(C)C1OCCN1CCOC(=O)NCCCCCCNC(=O)OCCN1CCOC1C(C)C (configuration not stated)	inactive	
COc1ccc(C(=O)c2ccccc2O)c(O)c1	inactive	
Oc1cccc2ccccc12	inactive	
OC(C(F)(F)F)(C(F)(F)F)C(O)(C(F)(F)F)C(F)(F)F		14.4 µM (active) and 13.8 µM (active)
